# ± gives the standard deviation of the averaged measurements.
# How the values were obtained:
# DLD1 [1] = experiment: cell viability (CellTiter-Glo) relative to plate median (fraction of plate median); higher = more viable cells; conditions: 5 µM; treatment time 24 h; reporter: 7TFP
# Method in brief: (§1)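 For this screen, colorectal cancer cell lines carrying stable lentiviral TCF/Wnt firefly luciferase reporters, either 7TFP or TCF4/Wnt, were seeded into 384-well plates. A day's wait of 24 h preceded addition of library compounds at a final 5 µM, which stayed on the cells for 24 h. Firefly luciferase or CellTiterGlo luminescence, read on parallel plates, was normalised to the plate median per well, and the reported value is the mean of two independent replicates.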
# HCT116 [2] = experiment: as above; conditions: 5 µM; treatment time 24 h; reporter: TCF4/Wnt
# Method in brief: as §1
# SW480 [3] = experiment: as above; conditions: 5 µM; treatment time 24 h; reporter: 7TFP
# Method in brief: as §1
# DLD1 [4] = experiment: TCF/Wnt firefly luciferase reporter signal relative to plate median (fraction of plate median); higher = higher Wnt reporter signal; conditions: 5 µM; treatment time 24 h; reporter: 7TFP
# Method in brief: as §1
# SW480 [5] = experiment: as above; conditions: 5 µM; treatment time 24 h; reporter: 7TFP
# Method in brief: as §1
# DLD1 [6] = experiment: cell viability (CellTiter-Glo) relative to plate median (fraction of plate median); higher = more viable cells; conditions: 10 µM, treatment time 24 h
# Method in brief: (§2)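 Colorectal cancer cell lines stably transduced with lentiviral TCF/Wnt firefly luciferase reporters (7TFP or TCF4/Wnt) were seeded in 384-well plates. 24 h later they received kinase inhibitor library compounds at a final 10 µM for 24 h. Parallel plates were read for firefly luciferase or CellTiterGlo luminescence on a Tecan F500 reader. Each well's signal was normalised to the plate median (webcellHTS2, additive, no log transformation), and the mean of two independent replicates is reported.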
# HCT116 [7] = experiment: as above; conditions: 10 µM; treatment time 24 h; reporter: TCF4/Wnt
# Method in brief: as §2
# SW480 [8] = experiment: as above; conditions: 10 µM; treatment time 24 h; reporter: 7TFP
# Method in brief: as §2
# DLD1 [9] = experiment: TCF/Wnt firefly luciferase reporter signal relative to plate median (fraction of plate median); higher = higher Wnt reporter signal; conditions: 10 µM, treatment time 24 h
# Method in brief: as §2
# HCT116 [10] = experiment: as above; conditions: 10 µM; treatment time 24 h; reporter: TCF4/Wnt
# Method in brief: as §2
# SW480 [11] = experiment: as above; conditions: 10 µM; treatment time 24 h; reporter: 7TFP
# Method in brief: as §2
structure (smiles),measurement,setting,value
CC[C@H]1OC(=O)[C@H](C)[C@@H](O[C@H]2C[C@@](C)(OC)[C@@H](O)[C@H](C)O2)[C@H](C)[C@@H](O[C@@H]2O[C@H](C)C[C@H](N(C)C)[C@H]2O)[C@](C)(OC)C[C@@H](C)C(=O)[C@H](C)[C@@H](O)[C@]1(C)O,cell viability,DLD1 [1],0.858 ± 0.099
same,cell viability,HCT116 [2],0.931 ± 0.0071
same,cell viability,SW480 [3],1.05 ± 0.042
same,TCF/Wnt firefly luciferase reporter signal,DLD1 [4],0.996 ± 0.021
same,TCF/Wnt firefly luciferase reporter signal,SW480 [5],1.125 ± 0.0071
COc1cc2ccc(=O)oc2c(O)c1O,cell viability,DLD1 [1],0.945 ± 0.077
same,cell viability,HCT116 [2],0.908 ± 0.061
same,cell viability,SW480 [3],0.966 ± 0.062
same,TCF/Wnt firefly luciferase reporter signal,DLD1 [4],1.04 ± 0.042
same,TCF/Wnt firefly luciferase reporter signal,SW480 [5],0.9995 ± 0.00071
CC(C)c1c(O)ccc2c1CC[C@H]1C(C)(C)CCC[C@]21C,cell viability,DLD1 [1],1.16 ± 0.12
same,cell viability,HCT116 [2],1 ± 0.13
same,cell viability,SW480 [3],1.03 ± 0.076
same,TCF/Wnt firefly luciferase reporter signal,DLD1 [4],0.855 ± 0.11
same,TCF/Wnt firefly luciferase reporter signal,SW480 [5],0.996 ± 0.035
NS(=O)(=O)c1cc2c(cc1Cl)N=C(CSCc1ccccc1)NS2(=O)=O,cell viability,DLD1 [1],0.974 ± 0.079
same,cell viability,HCT116 [2],1.08 ± 0.014
same,cell viability,SW480 [3],0.974 ± 0.066
same,TCF/Wnt firefly luciferase reporter signal,DLD1 [4],0.861 ± 0.04
same,TCF/Wnt firefly luciferase reporter signal,SW480 [5],1.03 ± 0.042
CN1C2CCC1CC(OC(=O)C(O)c1ccccc1)C2 (stereo not drawn),TCF/Wnt firefly luciferase reporter signal,DLD1 [4],1.05 ± 0.042
same,TCF/Wnt firefly luciferase reporter signal,SW480 [5],1.12 ± 0.021
CC(C(=O)O)c1ccc(C(=O)c2cccs2)cc1 (stereo not drawn),cell viability,DLD1 [1],1.01 ± 0.021
same,cell viability,HCT116 [2],1.025 ± 0.0071
same,cell viability,SW480 [3],1.02 ± 0.014
same,TCF/Wnt firefly luciferase reporter signal,DLD1 [4],0.996 ± 0.021
same,TCF/Wnt firefly luciferase reporter signal,SW480 [5],0.999 ± 0.072
CC[C@@H](C(=O)[C@@H](C)[C@@H](O)[C@H](C)CCc1ccc(C)c(O)c1C(=O)O)[C@H]1O[C@](CC)([C@H]2CC[C@](O)(CC)[C@H](C)O2)C[C@@H]1C,cell viability,DLD1 [1],0.985 ± 0.013
same,cell viability,HCT116 [2],1.03 ± 0.098
same,cell viability,SW480 [3],1.02 ± 0.014
same,TCF/Wnt firefly luciferase reporter signal,DLD1 [4],1.23 ± 0.099
same,TCF/Wnt firefly luciferase reporter signal,SW480 [5],1.03 ± 0.12
CN[C@@H]1[C@H](O[C@H]2[C@H](O[C@H]3[C@H](O)[C@@H](O)[C@H](NC(=N)N)[C@@H](O)[C@@H]3NC(=N)N)O[C@@H](C)[C@]2(O)CO)O[C@@H](CO)[C@H](O)[C@H]1O,cell viability,DLD1 [1],0.9855 ± 0.0078
same,cell viability,HCT116 [2],1.13 ± 0.042
same,cell viability,SW480 [3],1.055 ± 0.0071
same,TCF/Wnt firefly luciferase reporter signal,DLD1 [4],1.18 ± 0.071
same,TCF/Wnt firefly luciferase reporter signal,SW480 [5],1.11
Cc1noc(NS(=O)(=O)c2ccc(N)cc2)c1C,cell viability,DLD1 [1],0.904 ± 0.0057
same,cell viability,HCT116 [2],1.04 ± 0.13
same,cell viability,SW480 [3],0.915 ± 0.044
same,TCF/Wnt firefly luciferase reporter signal,DLD1 [4],1.02 ± 0.076
same,TCF/Wnt firefly luciferase reporter signal,SW480 [5],0.984 ± 0.079
C=C(C)[C@@H]1CC[C@]2(C(=O)O)CC[C@]3(C)[C@H](C[C@H]4OC(=O)C[C@@H](O)[C@]5(C)[C@@H]4[C@@]3(C)CC[C@H]5C(=C)C)[C@@H]12 [Chiisanogenin (12)],cell viability,DLD1 [1],0.9945 ± 0.00071
same,cell viability,HCT116 [2],1.02 ± 0.12
same,cell viability,SW480 [3],0.968 ± 0.023
same,TCF/Wnt firefly luciferase reporter signal,DLD1 [4],1.11 ± 0.028
same,TCF/Wnt firefly luciferase reporter signal,SW480 [5],1.12 ± 0.028
N#CCNC(=O)c1ccc(-c2ccnc(Nc3ccc(N4CCOCC4)cc3)n2)cc1,cell viability,DLD1 [6]; reporter: 7TFP,1.06 ± 0.014
same,cell viability,DLD1 [6]; reporter: TCF4/Wnt,1.12 ± 0.021
same,cell viability,HCT116 [7],1.25 ± 0.078
same,cell viability,SW480 [8],1.09 ± 0.035
same,TCF/Wnt firefly luciferase reporter signal,DLD1 [9]; reporter: 7TFP,1.32 ± 0.26
same,TCF/Wnt firefly luciferase reporter signal,DLD1 [9]; reporter: TCF4/Wnt,1.16 ± 0.13
same,TCF/Wnt firefly luciferase reporter signal,HCT116 [10],1.31 ± 0.25
same,TCF/Wnt firefly luciferase reporter signal,SW480 [11],0.923 ± 0.34
CC(C)(C)NCC(O)c1cc(O)cc(O)c1 (stereo not drawn),cell viability,DLD1 [1],1.045 ± 0.0071
same,cell viability,HCT116 [2],1.02 ± 0.061
same,cell viability,SW480 [3],1.09 ± 0.028
same,TCF/Wnt firefly luciferase reporter signal,DLD1 [4],0.999 ± 0.03
same,TCF/Wnt firefly luciferase reporter signal,SW480 [5],1.03 ± 0.13
O=C(NOCC(O)CO)c1cc(Br)c(F)c(F)c1Nc1ccc(I)cc1F (stereo not drawn),cell viability,DLD1 [6]; reporter: 7TFP,1.17 ± 0.12
same,cell viability,DLD1 [6]; reporter: TCF4/Wnt,0.96 ± 0.13
same,cell viability,HCT116 [7],0.891 ± 0.047
same,cell viability,SW480 [8],1.19 ± 0.028
same,TCF/Wnt firefly luciferase reporter signal,DLD1 [9]; reporter: 7TFP,1.72 ± 0.38
same,TCF/Wnt firefly luciferase reporter signal,DLD1 [9]; reporter: TCF4/Wnt,1.47 ± 0.16
same,TCF/Wnt firefly luciferase reporter signal,HCT116 [10],1.95 ± 0.47
same,TCF/Wnt firefly luciferase reporter signal,SW480 [11],2.33 ± 0.064
CCCCCCCCCCCCCc1ccco1,cell viability,DLD1 [1],1.05
same,cell viability,HCT116 [2],1.03 ± 0.021
same,cell viability,SW480 [3],1.02 ± 0.021
same,TCF/Wnt firefly luciferase reporter signal,DLD1 [4],0.964 ± 0.14
same,TCF/Wnt firefly luciferase reporter signal,SW480 [5],0.987 ± 0.12
